This is an account of results in PubChem BioAssay.

Focal adhesion kinase 1 (Homo sapiens), sequence (Q05397 whole entry, looked up): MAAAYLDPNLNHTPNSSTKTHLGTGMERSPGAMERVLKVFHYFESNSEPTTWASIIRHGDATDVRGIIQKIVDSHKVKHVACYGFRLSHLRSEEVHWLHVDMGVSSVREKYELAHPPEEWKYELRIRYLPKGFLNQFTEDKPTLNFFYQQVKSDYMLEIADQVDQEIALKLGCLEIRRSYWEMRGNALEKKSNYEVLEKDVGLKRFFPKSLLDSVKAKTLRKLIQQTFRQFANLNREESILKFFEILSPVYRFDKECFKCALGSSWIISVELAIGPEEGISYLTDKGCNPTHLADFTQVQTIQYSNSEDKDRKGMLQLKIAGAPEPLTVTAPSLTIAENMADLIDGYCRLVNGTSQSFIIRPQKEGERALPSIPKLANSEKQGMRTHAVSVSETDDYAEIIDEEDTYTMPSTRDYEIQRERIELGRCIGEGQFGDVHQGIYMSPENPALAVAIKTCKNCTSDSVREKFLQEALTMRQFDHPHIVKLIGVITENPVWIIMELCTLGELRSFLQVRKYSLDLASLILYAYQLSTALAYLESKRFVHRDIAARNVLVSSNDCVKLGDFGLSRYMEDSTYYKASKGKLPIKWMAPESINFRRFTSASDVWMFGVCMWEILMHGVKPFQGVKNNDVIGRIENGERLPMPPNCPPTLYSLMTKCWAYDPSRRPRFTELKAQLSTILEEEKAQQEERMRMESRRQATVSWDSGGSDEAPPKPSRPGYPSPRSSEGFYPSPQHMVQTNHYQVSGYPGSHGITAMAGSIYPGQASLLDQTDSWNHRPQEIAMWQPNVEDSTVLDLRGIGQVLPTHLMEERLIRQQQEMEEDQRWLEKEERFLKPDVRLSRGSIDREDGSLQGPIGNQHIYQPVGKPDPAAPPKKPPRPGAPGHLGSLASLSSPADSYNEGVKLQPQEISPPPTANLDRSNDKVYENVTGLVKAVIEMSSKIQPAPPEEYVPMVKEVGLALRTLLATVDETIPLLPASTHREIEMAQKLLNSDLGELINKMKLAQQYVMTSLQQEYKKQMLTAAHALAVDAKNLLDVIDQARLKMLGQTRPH

The assay addresses Focal adhesion kinase 1 (Homo sapiens) (UniProt Q05397). The assay can be described thus: PTK2 protein binding on printed compound slides – biochemical, small-molecule microarray, 635/667 nm fluorescence, BSA, DTT, primary screen (AID 1130).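 Also: composite of spot emission at 667 nm and signal to noise over triplicate slides.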 Conditions: 635 nm fluorescence, higher = more signal.
As for `CO[C@@H]1COC(=O)[C@@H]2CCCN2C(=O)[C@@H](C)COC(=O)[C@H](COCc2ccccc2)NC(=O)CC=C[C@H]1C`, the composite z-score amounted to 0.0252. The molecule `C#CCCCON=C1C[C@@H](O)[C@@H](O)[C@@H]2[C@@H]3C(=O)N([C@@H](C)c4ccccc4)C(=O)[C@@H]3CC[C@H]12` registered a composite z-score of 0.48. `COCCCNC(=O)[C@@]1(C)c2ccccc2C(=O)N(Cc2ccc(OC(F)(F)F)cc2)[C@H]1c1ccc(CO)cc1` displayed a composite z-score of -0.253. `C=COC[C@H]1CN2[C@@H](CC[C@@H](C)[C@@H]2c2ccc(Br)cc2)C(=O)O1` came in with a composite z-score of 0.0351. In turn, `CC(CCN1CCCCc2nc(C)c(C)cc21)=NOC(C)CN1CCCc2nc(C)c(C)cc21` (stereo not given) returned a composite z-score of 0.671.

Molecule `CC(C)=NOCc1ccc(-c2cc(-c3ccccc3)no2)cc1` displayed a composite z-score of 0.0171. To `CCc1cc2c(nc1CC)CCN(CCC(C)=NOC[C@@H](O)[C@H]1O[C@@H]3OC(C)(C)O[C@@H]3[C@H]1O)C2` belongs -0.113; to `COc1cccc([C@H]2Oc3ccc(OC)cc3C(=NO[C@H](C)c3cn([C@@H]4COC[C@H]4O)nn3)[C@@H]2O)c1`, -0.624. Consider `O=C(NN=C1C[C@@H](O)[C@@H](O)[C@@H]2[C@@H]3C(=O)N(c4ccc(F)cc4F)C(=O)[C@@H]3CC[C@@H]12)OCc1ccccc1`, for which the composite z-score is -0.179. Molecule `CCOC(=O)[C@H](Cc1ccccc1)NC(=O)CCC1CC(OC(=O)NCc2ccc3c(c2)OCO3)CC2(CCCC(COC(=O)NCc3cccc(C(F)(F)F)c3)O2)O1` (stereo not given in full) had a composite z-score of -0.15. Take `C[C@@H](c1ccccc1)N1C(=O)[C@H]2[C@H]3[C@H](O)C=CC(=O)[C@@H]3CC[C@H]2C1=O`: the composite z-score was -0.0464.

Regarding `Cc1cc2c(c(=O)o1)[C@H](O)[C@H]1O[C@H]1C2=O`, the composite z-score was -0.21.

`COc1ccc(COC(=O)NN=C2C[C@@H](O)[C@@H](O)[C@@H]3[C@@H]4C(=O)N(c5ccc(F)cc5F)C(=O)[C@@H]4CC[C@@H]23)cc1` returned a composite z-score of 0.0141. For `CO[C@@H]1COC(=O)CCC[C@@H](C)[C@H](OC)COC(=O)CCC[C@H]1C`, the composite z-score was -0.217. `O=C1C[C@@H](O)[C@@H](O)[C@@H]2[C@@H]3C(=O)N(Cc4ccc5c(c4)OCO5)C(=O)[C@@H]3CC[C@@H]12` had a composite z-score of 0.0309. For `CC=CC1=C(CO)[C@H](O)[C@H]2O[C@H]2[C@H]1O`, the composite z-score was -0.0741.

`CC(C)[C@H](NC(=O)OC(C)(C)C)[C@@H](O)CC(=O)OC(C)(C)C` displayed a composite z-score of -0.563.

On to `CO[C@H]1COC(=O)[C@@H]2CCCN2C(=O)CC=C[C@@H](C)[C@H](OC)COC(=O)CC=C[C@@H]1C`, for which the composite z-score was -0.0405. The same measure for `COC(=O)[C@H](C)NC(=O)CCC1CC(OC(=O)NCCc2ccc(F)cc2)CC2(CCCC(COC(=O)NCCc3ccc(Cl)cc3)O2)O1` (stereo not given in full): 0.167. As to `CC(C)=CCCC(C)=CCON=C1[C@H]2CCn3c(=O)n(C)c(=O)n3[C@H]2[C@H](O)[C@@H]2O[C@H]12`, the composite z-score was -0.236. To `O=C(NN=C1C[C@@H](O)[C@@H](O)[C@@H]2[C@@H]3C(=O)N(c4cccc(Oc5ccccc5)c4)C(=O)[C@@H]3CC[C@@H]12)OCc1ccccc1` belongs 0.0623; to `CC(=O)OC[C@H]1O[C@H](C#CCCCc2ccccc2)C=C[C@@H]1OC(C)=O`, 0.126. In turn, `CC(CCN1CCc2nc(-c3ccccc3)c(-c3ccccc3)cc2C1)=NO[C@H](C)c1cn([C@@H]2COC[C@H]2O)nn1` returned a composite z-score of 0.0127. `O[C@@H](Cc1ccccc1)[C@H]1C2C=CCCC(c3ccccc3)=C2CN1Cc1cccc(Cl)c1` (stereo not given in full) yielded a composite z-score of -0.0839.

`COc1ccc([Si](C)(C)[C@H]2[C@H](CCO)O[C@@]3(C(=O)N(Cc4cccc(NC(=O)[C@H](C)O)c4)c4ccccc43)[C@@H]2C)cc1` yielded a composite z-score of 0.598. To `O=C1NC(=O)C2C1C=CC(C(O)Cc1ccccc1)N2Nc1ccccn1` (stereo not given) belongs 0.116. The molecule `CC(CCC(=O)OC[C@H]1O[C@H](C#Cc2ccccc2)C=C[C@@H]1Oc1ccc(C)cc1)=NOC[C@@H](O)COCc1ccco1` displayed a composite z-score of -1.1.

Turning to `CC1CC/C=C\[C@H]2OC34C=CCN(Cn5nnc6ccccc65)C(=O)[C@H]3N(CCO)C(=O)[C@@H]4C2C(=O)O1` (stereo not given in full), the composite z-score was determined as 1.42. As for `CCOC(=O)CCN1C(=O)[C@H]2[C@H]3[C@H](O)[C@H](O)CC(=NNC(=O)OCc4ccc(OC)cc4)[C@@H]3CC[C@H]2C1=O`, the composite z-score was 0.215. Consider `CCN1C(=O)[C@H]2[C@H]3[C@H](O)[C@H](O)CC(=NOC(C)CN4CCCCc5nc(C)c(C)cc54)[C@@H]3CC[C@H]2C1=O` (stereo not given in full), for which the composite z-score came out at 0.167. `C#CCCCON=C1C[C@@H](O)[C@@H](O)[C@@H]2[C@@H]3C(=O)N(CCC(=O)OCC)C(=O)[C@@H]3CC[C@@H]12` returned a composite z-score of 0.934. Turning to `CCN1C(=O)[C@H]2[C@H]3[C@H](O)[C@H](O)CC(=NO[C@@H]4O[C@H](CO)[C@@H](O)[C@H](O)[C@H]4O)[C@@H]3CC[C@H]2C1=O`, the composite z-score is -0.41. The molecule `COCC1=C2[C@@H](CCc3ccccc3)OB(O)C[C@@H]2n2c(=O)n(-c3ccccc3)c(=O)n2C1` gave a composite z-score of -0.0493. To `CN1C(=O)C2C=CC(C(O)c3ccc(Br)cc3)N(N(c3ccccc3)c3ccccc3)C2C1=O` (stereo not given) belongs 0.704; to `CC(CCN1CCCCc2nc(C)c(C)cc21)=NOC(C)CN1CCCCc2nc(C)c(C)cc21` (stereo not given), 0.332.
